Source: PubChem (National Center for Advancing Translational Sciences (NCATS))
Sampled rows, rich in hits. Any-hit rate of the full collection: about 19%.
S-ASM inh: Inhibitors of Secretory Acid Sphingomyelinase (S-ASM): qHTS; Potency, µM (top dose mostly 57.5 µM), for the others: top-dose activity change, negative = inhibition, usual class: inhibitors; 340,000 tested, 0.006% active; AID 504937, 2011; placental ASM, HMU-PC fluorogenic substrate, 60 min; further: potency means the concentration at half of the fitted maximal effect
Target sequence (P17405 47-631 limits assumed): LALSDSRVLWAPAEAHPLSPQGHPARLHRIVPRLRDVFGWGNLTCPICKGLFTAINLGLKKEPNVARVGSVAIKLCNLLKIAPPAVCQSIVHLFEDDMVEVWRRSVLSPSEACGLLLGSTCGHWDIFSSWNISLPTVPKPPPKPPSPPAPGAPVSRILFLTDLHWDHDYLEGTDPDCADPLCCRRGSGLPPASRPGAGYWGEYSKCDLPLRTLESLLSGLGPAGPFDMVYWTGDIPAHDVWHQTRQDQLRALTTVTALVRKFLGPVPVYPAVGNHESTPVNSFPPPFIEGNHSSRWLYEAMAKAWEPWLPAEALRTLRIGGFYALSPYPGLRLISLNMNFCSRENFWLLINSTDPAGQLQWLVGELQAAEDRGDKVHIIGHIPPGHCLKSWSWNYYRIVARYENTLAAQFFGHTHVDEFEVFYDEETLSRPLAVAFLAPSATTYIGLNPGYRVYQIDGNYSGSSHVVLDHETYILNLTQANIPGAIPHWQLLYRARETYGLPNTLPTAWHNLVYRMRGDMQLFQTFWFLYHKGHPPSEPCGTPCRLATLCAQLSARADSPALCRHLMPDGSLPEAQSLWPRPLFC
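Fluorogenic HMU-PC substrate (9 uM final) is turned over by placental ASM in 60 min at 37 C after a 10 min compound preincubation. Reaction ended by alkaline stop (pH 10), with fluorescence read at 386/447 nm.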
TGFb SMAD3 inh: qHTS for Inhibitors of TGF-b; HepG2 CAGA-GFP TGF-b/SMAD3 reporter, GFP fluorescence, 18 h; TGF-beta stimulated, 500 pg/mL final; 410,000 tested, 1.2% active; Potency, µM (titrated, usually from 46.1 µM), inactives show at the highest dose activity, negative = inhibition, hits mostly inhibitors; further: potency means the concentration at half of the fitted maximal effect; on the % scale 0 is the no-effect control and ±100 the full control effect; nearly all actives have a fitted effect of over 65% in size
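Smad-responsive CAGA-GFP expression was quantified in HEPG2 cells exposed to compounds and 500 pg/mL final TGF-beta for 18 h at 37 degrees C; unstimulated wells defined full inhibition.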
IL1B secr inh: qHTS for Inhibitors of Inflammasome Signaling: IL-1-beta AlphaLISA Primary Screen; AID 743279, 2014; 360,000 tested, 4.7% active; THP-1 LPS/ATP IL-1B secretion, AlphaLISA, 16 h; active compounds read low; activity change, % at 57.5 µM; in the data active means activity change below about -50%; inconclusive means mostly about -30% to -49%; further: on the % scale 0 is the no-effect control and ±100 the full control effect
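THP-1 cells pretreated 1 hr with compounds (up to 57.5 uM final), then stimulated with LPS (250 ng/mL final) plus ATP (1.25 mM final); secreted IL-1B measured by AlphaLISA after 16 hr, decreased signal indicating inhibition.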
TDP1 cell CPT: qHTS for Inhibitors of human tyrosyl-DNA phosphodiesterase 1 (TDP1): qHTS in cells in presence of CPT; chicken DT40 Tdp1-/-;hTDP1 cells + 20 nM CPT, ATP luminescence, 48 h; Potency, µM (top dose mostly 46.2 µM), for the others: at the top dose activity change, negative = growth inhibition, most hits filed as inhibitors; 420,000 tested, 12% active; AID 686979, 2013; further: potency means the concentration at half of the fitted maximal effect; on the % scale 0 is the no-effect control and ±100 the full control effect; nearly all actives have a fitted effect of over 55% in size
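Cell growth measured by CellTiter-Glo luminescence after a minimum 48 h, 37 C compound exposure with 20 nM CPT in Tdp1-knockout DT40 cells stably expressing hTDP1, seeded 400/well; qHTS titration format.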
HepG2 viability: qHTS for Inhibitors of TGF-b: Cytotox Counterscreen; HepG2 CAGA-GFP viability, ATP luminescence, 18 h; Potency, µM (series often up to 46.1 µM), for inactives: at the highest dose activity change, negative = cytotoxicity, usual class: cytotoxic; 410,000 tested, 0.76% active; AID 588856, 2011; further: potency means the concentration at half of the fitted maximal effect
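CellTiter-Glo luminescence gave cytotoxicity after 18 hours at 37 degrees C. The cells were HepG2 CAGA-GFP in 1% FBS DMEM, stimulated with 500 pg/mL TGF-beta after compound addition. %Activity was normalised to no-cell wells (complete cell-killing) and DMSO (no toxicity), and curves were fitted and classified.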
TDP1 cell noCPT: qHTS for Inhibitors of human tyrosyl-DNA phosphodiesterase 1 (TDP1): qHTS in cells in absence of CPT; DT40 Tdp1-/- hTDP1 cells, no CPT, ATP luminescence, 48 h; Potency, µM (top dose mostly 46.2 µM), inactives show top-dose activity change, negative = growth inhibition, actives largely listed as inhibitors; 420,000 tested, 15% active; AID 686978, 2013; further: potency means the concentration at half of the fitted maximal effect; on the % scale 0 is the no-effect control and ±100 the full control effect; nearly all actives have a fitted effect of over 55% in size
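Chicken DT40 Tdp1-/- cells complemented with human TDP1, screened without camptothecin (DMSO vehicle only), 400 cells/well. Compounds pin-transferred, cells incubated at 37 °C for at least 48 hr. Growth read as ATP-dependent luminescence (CellTiter-Glo, 30 min at RT).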
The depositor's hits bear a star; [ ] = remark or other dose. Unless noted, the call rests on the fitted dose curve; in most records, active means well fitted curve in the direction sought with a large enough effect; inconclusive means small, poorly fitted or top-dose-only effect, or another doubt; inactive means no such curve, though single readings can be large; an effect the other way counts as inactive or inconclusive.

For CCOC(=O)c1ccc(NC(=O)CSc2nccn2Cc2ccc(OC)cc2)cc1 the results were TGFb SMAD3 inh inconclusive, TDP1 cell CPT 15µM*, HepG2 viability -35% and TDP1 cell noCPT inconclusive.
Screening COc1ccccc1CNC(=O)CN(C)Cc1ccc(SC)cc1 returned S-ASM inh -9%, TGFb SMAD3 inh inconclusive, IL1B secr inh -17, TDP1 cell CPT 16µM*, HepG2 viability -19% and TDP1 cell noCPT 23µM*.
CCCCCCCCN1C(=O)[C@H](CC(=O)NCCCOC)C[C@@]2(C(=O)OCC)CCCC=C12 was read as IL1B secr inh inconclusive, TDP1 cell CPT 23µM* and TDP1 cell noCPT 12µM*.
For Cc1cccc(C(=O)OCC(=O)N(C)C(c2ccccc2)c2ccccc2)c1[N+](=O)[O-] the results were S-ASM inh 2%, TGFb SMAD3 inh 10%, IL1B secr inh 21, TDP1 cell CPT 12µM*, HepG2 viability 4% and TDP1 cell noCPT 7.3µM*.
N#Cc1nc(COc2ccc(Cl)cc2)oc1N1CCCCCC1 was read as S-ASM inh -7%, TGFb SMAD3 inh 0%, IL1B secr inh -59*, TDP1 cell CPT -9%, HepG2 viability -2% and TDP1 cell noCPT -25%.
COc1ccccc1C1CN(Cc2cccc(OCCO)c2)Cc2ccccc2O1 (stereo not given) was read as TDP1 cell CPT -2%[9.04 µM] and TDP1 cell noCPT inconclusive.
For CCn1c(CSc2n[nH]c(N)n2)nc2cc(C(=O)O)ccc21 the results were S-ASM inh 3%, TGFb SMAD3 inh 9%, IL1B secr inh 18, TDP1 cell CPT 6%, HepG2 viability 12% and TDP1 cell noCPT -8%.
For CC(NS(=O)(=O)c1ccc(OCC(=O)NCc2ccncc2)cc1)c1ccccc1 (stereo not given) the results were S-ASM inh 0%, TGFb SMAD3 inh 5%, IL1B secr inh 32, TDP1 cell CPT 4%, HepG2 viability 8% and TDP1 cell noCPT 9%.
CCOC(=O)C1CCN(C2=NC(=O)/C(=C/c3ccc(Cl)cc3)S2)CC1 was read as S-ASM inh -5%, TGFb SMAD3 inh 0%, IL1B secr inh -50*, TDP1 cell CPT inconclusive, HepG2 viability -5% and TDP1 cell noCPT -10%.
`CCOc1ccccc1NC(=O)Cn1c(=O)n(Cc2nc(C)no2)c(=O)c2ccccc21` gave TGFb SMAD3 inh -15%, TDP1 cell CPT -10%, HepG2 viability -20% and TDP1 cell noCPT -19%.
Cc1ccc2oc(=O)c(/C=C(\O)CC(C)C)nc2c1 was read as S-ASM inh -7%, TGFb SMAD3 inh -22%, IL1B secr inh 18, TDP1 cell CPT 23µM*, HepG2 viability -12% and TDP1 cell noCPT -87%.
For COc1ccc(CN2C(=O)N(c3ccc(F)cc3)C(=O)C2CC(=O)Nc2ccccc2)cc1 (stereo not given) the results were TGFb SMAD3 inh 10%, TDP1 cell CPT 13µM*, HepG2 viability -23% and TDP1 cell noCPT 13µM*.
For CN(C(=O)c1cccc(NC(=O)Cc2ccc(NC(=O)C3CCCN(C(=O)c4ccccc4)C3)cc2)c1)C1CCC1 (stereo not given) the results were S-ASM inh 0%, TGFb SMAD3 inh -16%, IL1B secr inh 29, TDP1 cell CPT inconclusive, HepG2 viability 5% and TDP1 cell noCPT inconclusive.
`CCC1=NN(C(=O)COc2ccccc2)C(O)(c2ccncc2)C1` (stereo not given) gave S-ASM inh -1%, TGFb SMAD3 inh 9%, IL1B secr inh -17, TDP1 cell CPT inconclusive, HepG2 viability 2% and TDP1 cell noCPT 16µM*.
`CCOc1ccc(NC(=S)Nc2ccc(OCC)cc2)cc1` gave S-ASM inh -6%, TGFb SMAD3 inh -16%, IL1B secr inh -80*, TDP1 cell CPT 5%, HepG2 viability -21% and TDP1 cell noCPT -16%.
`CCOC(=O)c1c(C)[nH]c(C)c1S(=O)(=O)NCC(=O)N1CCN(c2ccccc2F)CC1` gave TGFb SMAD3 inh -14%, TDP1 cell CPT inconclusive, HepG2 viability -20% and TDP1 cell noCPT -28%.
Cc1cc(C(=O)CSc2nc3ccccc3c(=O)[nH]2)c(C)n1C was read as S-ASM inh -9%, TGFb SMAD3 inh -3%, IL1B secr inh -17, TDP1 cell CPT inconclusive, HepG2 viability 0% and TDP1 cell noCPT 6.5µM*.
For Cc1cccc(N2CCc3c2nc2ccc(Br)cc2c3N)c1 the results were S-ASM inh -3%, TGFb SMAD3 inh inconclusive, IL1B secr inh -94*, TDP1 cell CPT inconclusive, HepG2 viability -92% and TDP1 cell noCPT inconclusive.
`Cc1cccc(N=c2c([N+](=O)[O-])nn(-c3ccc(Cl)cc3)n2O)c1` gave S-ASM inh 5%, TGFb SMAD3 inh 0%, IL1B secr inh 22, TDP1 cell CPT 4%, HepG2 viability -6% and TDP1 cell noCPT 1%.
O=C(c1ccc(-c2ccccc2)cc1)N1CCCC1 was read as S-ASM inh -2%, TGFb SMAD3 inh -2%, IL1B secr inh 1, TDP1 cell CPT -2%, HepG2 viability -9% and TDP1 cell noCPT -28%.
For O=C(NC1CCN(Cc2ccccc2)CC1)c1ccc(CS(=O)c2ccccc2Cl)o1 (stereo not given) the results were TGFb SMAD3 inh 5%, IL1B secr inh 4, TDP1 cell CPT inconclusive, HepG2 viability 7% and TDP1 cell noCPT inconclusive.
`O=c1[nH]c(SCc2ccc(Cl)cc2)nc2ccccc12` gave S-ASM inh -3%, TGFb SMAD3 inh -12%, IL1B secr inh 10, TDP1 cell CPT -22%, HepG2 viability -10% and TDP1 cell noCPT -11%.
CCOC(=O)c1ccccc1NC(=O)N1CCCN(S(=O)(=O)c2ccc3c(ccn3CC)c2)CC1 was read as TGFb SMAD3 inh -1% and HepG2 viability -25%.
Screening COc1ccc(N(CC(=O)Nc2cccc(N(C)S(C)(=O)=O)c2)S(=O)(=O)c2ccc(C)cc2)cc1 returned S-ASM inh -2%, TGFb SMAD3 inh -2%, IL1B secr inh 8, TDP1 cell CPT inconclusive, HepG2 viability -41% and TDP1 cell noCPT inconclusive.
